# According to the supplement of paper PMC11006884:
# Of roughly 6,500 targets only a part is listed; those with a hit were picked by preference. About 2% of all pairs of compound and target were hits.
# Compound: COC(=O)C#Cc1ccccc1 [methyl 3-phenylpropiolate]
# Test: log2 ratio of iodoacetamide-alkyne labeling of the cysteine site, DMSO over compound (competition); higher = stronger covalent engagement of the cysteine by the compound, active = 1 or more
# Conditions: 500 µM; treatment time 1 h; system: HEK293T cell lysate
# Method in brief: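 The log2 competition ratio per cysteine is defined as mean reporter intensity in control channels over mean reporter intensity in compound channels. Lysate from HEK293T cells (2 mg/mL) received electrophile (500 µM) or vehicle for 1 h at ambient temperature, followed by iodoacetamide alkyne for 1 h. Samples were clicked to sCIP-TMT reagents, pooled, trypsin-digested overnight at 37 °C, streptavidin-enriched, acid-eluted and run on Orbitrap Eclipse LC-MS/MS with FAIMS, with quantification in FragPipe. Three replicates with duplicate channels were used, and any cysteine quantified in only one replicate was excluded.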
row,Target,log2 ratio of iodoacetamide-alkyne labeling
1,UniProt Q5VSL9_C418,1.22 (active)
2,CRBN C78 (UniProt Q96SW2),0.133 (inactive)
3,EP400 C162 (UniProt Q96L91),0.339 (inactive)
4,AKAP1 C389 (UniProt Q92667),1.15 (active)
5,SETD7 C200 (UniProt Q8WTS6),0.34 (inactive)
6,TMEM192 C266 (UniProt Q8IY95),0.418 (inactive)
7,OSBPL9 C720 (UniProt Q96SU4),-0.0484 (inactive)
8,ARID2 C1512 (UniProt Q68CP9),0.438 (inactive)
9,UniProt Q86Y56_C409,0.492 (inactive)
10,DAZAP1 C39 (UniProt Q96EP5),0.0955 (inactive)
11,UniProt Q86Y56_C173,0.779 (inactive)
12,USP9X C1061 (UniProt Q93008),0.0678 (inactive)
13,GBF1 C1766 (UniProt Q92538),0.302 (inactive)
14,VPS13B C2907 (UniProt Q7Z7G8),0.889 (inactive)
15,SIN3A C486 (UniProt Q96ST3),-0.0562 (inactive)
16,RPL36AL C72 (UniProt Q969Q0),0.0561 (inactive)
17,THOC6 C314 (UniProt Q86W42),0.0566 (inactive)
18,TSR2 C17 (UniProt Q969E8),0.599 (inactive)

row,Target,log2 ratio of iodoacetamide-alkyne labeling
1,RDH10 C272 (UniProt Q8IZV5),0.324 (inactive)
2,MASTL C285 (UniProt Q96GX5),1.02 (active)
3,PHIP C954 (UniProt Q8WWQ0),1.46 (active)
4,UniProt Q7LBC6_C1212,0.571 (inactive)
5,CPNE1 C53 (UniProt Q99829),-0.0731 (inactive)
6,PARG C963 (UniProt Q86W56),0.0715 (inactive)
7,UniProt Q6PJG6_C720,0.324 (inactive)
8,UniProt Q69YQ0_C79,0.787 (inactive)
9,NUP205 C877 (UniProt Q92621),0.102 (inactive)
10,RANBP9 C610 (UniProt Q96S59),0.53 (inactive)
11,CNN2 C175 (UniProt Q99439),1.04 (active)
12,PTCD3 C642 (UniProt Q96EY7),0.535 (inactive)
13,ISOC2 C84 (UniProt Q96AB3),0.179 (inactive)
14,CEP128 C915 (UniProt Q6ZU80),0.335 (inactive)
15,CAND1 C1153 (UniProt Q86VP6),0.443 (inactive)
16,STRBP C40 (UniProt Q96SI9),0.168 (inactive)
17,ZFYVE16 C174 (UniProt Q7Z3T8),0.35 (inactive)
